Screening results from PubChem.
BoNT F protease: inhibitors of Botulinum neurotoxin F light chain protease. Multiplex microsphere protease cleavage assay, flow cytometry. inhibition, % at 10 µM. 0.22% of 360,000 active. AID 588497; in the data active means inhibition above about 35%, passing the limit was not always enough; inconclusive means no clear call, values can overlap the other calls; further: plate controls were buffer without enzyme for full effect and enzyme alone for no effect
BoNT A protease: blocks Botulinum neurotoxin A light chain protease. multiplex microsphere protease substrate cleavage, flow cytometry. inhibition, % at 10 µM. 0.17% of 360,000 active; further: plate controls were buffer without enzyme for full effect and enzyme alone for no effect
Anthrax LF inh2: blocks Bacillus anthracis lethal factor protease; inhibition, % at 10 µM; AID 588501; multiplex microsphere protease cleavage assay, LF; P15917; 0.12% of 360,000 active; further: plate controls were buffer without enzyme for full effect and enzyme alone for no effect
Bead autofluor: counter-screen for toxin protease inhibitors: compound fluorescence; compound autofluorescence counterscreen, microsphere flow cytometry; active compounds read high; fluorescence intensity (concentration not given with the values); 3.1% of 360,000 active; AID 624483; in the data active means fluorescence intensity above about 16000; inconclusive means no clear call, values can overlap the other calls
CCHF vOTU inh: CCHFV vOTU protease inhibition; AID 651958; Pep-AMC fluorescence; 0.55% of 370,000 active; inhibition, % at 11.5 µM; in the data active means inhibition above about 30%; further: 0% = vehicle wells with enzyme and 100% = no enzyme wells
SARS 3CLpro inh: SARS-CoV 3CLpro protease inhibition. P0C6X7. recombinant SARS-CoV 3CLpro, quenched FRET peptide cleavage. inhibition, % at 6 µM. 0.14% of 290,000 active. AID 1706; in the data active means inhibition above about 12%
* marks the source's active call; other numbers are inactive results; u = inconclusive; x = no result given. This is a sample that favours compounds with a hit; in the whole collection about 3.9% have one here. Unless noted, no stated cut-off is given here; in the data, active means inhibition above about 30%; inconclusive means no clear call, values can overlap the other calls; inactive means below that.

SMILES | BoNT F protease | BoNT A protease | Anthrax LF inh2 | Bead autofluor | CCHF vOTU inh | SARS 3CLpro inh
CCCCCn1c(=O)c(C(=O)c2ccccc2)nc2ccccc21 | 3 | u | -12 | 18403* | -2 | 2
NC1CCCCC1N=Cc1c(O)n(CCc2ccc(F)cc2)c(=O)[nH]c1=O (centres undefined) | 45* | 3 | -6 | u | -10 | 4
CCc1ccc(C(=O)CSc2nc3ccccc3c(=O)[nH]2)cc1 | 1 | 0 | -6 | 21509* | 10 | 3
CN1CCN(S(=O)(=O)c2ccc(NC(=O)Cc3cccs3)cc2)CC1 | 10 | 8 | 1 | 19616* | x | -4
COc1ccc(S(=O)(=O)N(CC(=O)NCC2CCCO2)Cc2ccccc2)cc1C (centres undefined) | -4 | -2 | 2 | 6719 | 22 | 0
Cc1cc(C)c(S(=O)(=O)ON2C(=O)c3ccccc3C2=O)cc1C | 0 | u | -3 | 23962* | -14 | 6
Cc1nc2ccc(S(=O)(=O)Nc3ccccc3C)cc2s1 | -8 | -5 | -4 | 17531* | x | -2
NC(=O)c1c(NC(=O)CSc2nc3c(c(C(F)(F)F)n2)CCc2ccccc2-3)sc2c1CCCC2 | -8 | 0 | -3 | 11293 | x | -3
CC(C)CC(=O)N1CCC(C(=O)NCC2COc3ccccc3O2)CC1 (centres undefined) | x | x | x | x | 0 | x
COC(=O)[C@@H](NC(=O)Nc1cccc(OC)c1)C(C)C | 5 | 5 | -8 | 21593* | 3 | 4
Cc1ccc(-n2nc(C)c(NS(=O)(=O)c3ccccc3)c2C)cc1C | 0 | 0 | -3 | 8049 | -9 | 4
COC(=O)c1cccc(S(=O)(=O)N2CCC(NC(=O)Nc3cccc(F)c3)CC2)c1 | -8 | -2 | -2 | 17460* | 0 | 3
CN(c1ccccc1C(=O)N1CCc2ccccc2C1)S(C)(=O)=O | 0 | 0 | -4 | 22577* | 20 | -7
CCOc1ccc(Cc2nnc(SCC(N)=O)n2C)cc1 | -4 | -2 | 0 | 21499* | -11 | -2
CCOC(=O)c1c(N)nn(C(=O)c2ccccc2F)c1-c1ccc(OC)cc1 | 1 | -1 | -1 | 3958 | 5 | 4
Cn1c(SCC(=O)Nc2ccccc2-c2ccccc2)nnc1-c1ccccc1 | x | x | x | x | 6 | x
O=C(Nc1nc(COc2ccccc2)cs1)C12CC3CC(CC(C3)C1)C2 | -6 | -6 | -2 | 24492* | 4 | -8
CC(=O)Nc1nnc(SCc2cc(=O)c(OC(=O)c3ccccc3)co2)s1 | 3 | 22 | 10 | 4975 | -11 | -3
COc1ccccc1NS(=O)(=O)c1ccc(N/N=C/C=C/c2ccccc2[N+](=O)[O-])c([N+](=O)[O-])c1 | -7 | -1 | -2 | 2026 | -1 | -2
CSc1ccc(C=Nn2c(-c3cc(C)[nH]n3)n[nH]c2=S)cc1 | x | x | x | x | 5 | x
CC(=NCCN1CCOCC1)c1c(O)n(C2CCCCC2)c(=O)[nH]c1=O | -6 | -4 | -3 | 24874* | -4 | 3
COc1cc(OC)cc(C(=O)NCC2CCN(C(=O)C(=O)c3cc4ccccc4o3)CC2)c1 | x | x | x | x | 15 | x
O=C(O)COc1ccccc1C=NNc1ccc([N+](=O)[O-])cc1S(=O)(=O)Nc1ccc(Cl)cc1 | -9 | 0 | 6 | 3646 | 22 | x
COC(=O)[C@@]12C[C@@H](CC(=O)NCC34CC5CC(CC(C5)C3)C4)C(=O)N(Cc3cccc4ccccc34)C1=CCC(C)(C)C2 | x | x | x | x | 5 | x
CCN(C(=O)CSc1nnc(-c2cccc(F)c2)n1N)c1c(N)n(Cc2ccccc2)c(=O)[nH]c1=O | 3 | 6 | 0 | 5317 | 26 | x
SMILES | BoNT F protease | BoNT A protease | Anthrax LF inh2 | Bead autofluor | CCHF vOTU inh | SARS 3CLpro inh
COc1cccc(CNC(=O)CCn2c(=O)oc3ccccc32)c1 | -4 | -3 | -3 | 25239* | 1 | -7
CC(C)CC(=O)NC(Nc1ccccc1F)C(Cl)(Cl)Cl (centres undefined) | 0 | -1 | -7 | 3128 | 8 | 3
Cc1ccccc1-n1nc2c(c1NC(=O)c1c(-c3ccccc3Cl)noc1C)CS(=O)(=O)C2 | -7 | -2 | -10 | 16862* | -1 | -1
CCOCC(=O)Nc1cc(-c2cn3cccnc3n2)ccc1C | -6 | u | -2 | 22267* | x | 1
CCN(C(=O)CSc1n[nH]c(-c2cc(Cl)ccc2OC)n1)C1CCS(=O)(=O)C1 (centres undefined) | 8 | -1 | -1 | 6028 | 8 | x
c1ccc(-n2ncc3c(N4CCN(c5ccccn5)CC4)nc(N4CCCCCC4)nc32)cc1 | 1 | 2 | -3 | 19448* | 8 | -6
N#Cc1nc(-c2ccc(F)cc2)oc1NCCN1CCOCC1 | -3 | -1 | -4 | 5639 | -11 | -4
COc1ccc2nc(NC(=O)c3ccoc3C)sc2c1 | 1 | 1 | 1 | 21922* | 2 | 1
O=C(NCc1cccnc1)C(=O)Nc1nc2ccccc2s1 | -1 | -1 | 0 | 2461 | -6 | -2
COc1cc2[nH]c(=S)n(NC(=O)CC(C)C)c(=O)c2cc1OC | -3 | u | -4 | 24467* | -10 | 4
CCCCn1c(-c2ccoc2C)n[nH]c1=S | -2 | -1 | -2 | 23012* | 5 | -4
CCOC(=O)C1CCN(C(=O)CSc2cc(=O)n(CC)c3ccccc23)CC1 | -6 | -3 | 0 | 16952* | -15 | -3
CCOC(=O)CSc1nc(-c2ccccc2)nc2ccccc12 | 3 | 4 | -2 | 21864* | 5 | 6
CC(C)c1ccc(N(C(=O)CNC(=O)c2ccco2)C(C(=O)NC2CCCC2)c2cccnc2)cc1 (centres undefined) | -17 | -4 | -5 | 3688 | 13 | -4
O=C(O)c1ccc(-n2nnnc2SCc2ccccc2)cc1 | -1 | 0 | 4 | 9113 | 4 | 7
COc1ccc(CCn2c(O)c(/C=N/N3CCOCC3)c(=O)[nH]c2=O)cc1OC | x | x | x | x | -14 | -1
Cc1ccc(N(C(C)C(=O)N2CCCCC2)S(C)(=O)=O)cc1C (centres undefined) | 4 | 2 | 2 | 22154* | 0 | -1
COc1ccc(C)cc1NC(=O)NC(C)c1ccncc1 (centres undefined) | 0 | 0 | 1 | 2448 | -6 | -10
Cc1cc(=O)oc(C)c1C(=O)NCC1COc2ccccc2O1 (centres undefined) | 6 | 6 | -6 | 20933* | -17 | -7
CC(C)NC(=O)c1ccc2c(=O)n(CC3CCCO3)c(=S)[nH]c2c1 (centres undefined) | 1 | 0 | -4 | 3118 | 5 | 7
O=C(c1cc(C2CC2)nc2ccccc12)N1N=C(C(F)F)CC1(O)C(F)F (centres undefined) | 2 | 3 | -10 | 18689* | 4 | 3
S=c1[nH]c2ncccc2o1 | 2 | 0 | 1 | 22317* | -2 | -6
CC1(C(=O)Nc2ccc3c(c2)OCO3)CCN1C(=O)CCc1ccc(Cl)cc1Cl (centres undefined) | -7 | -1 | 1 | 4232 | -4 | x
COC(=O)[C@]12C[C@H](CC(=O)N3CCSCC3)C(=O)N(Cc3cccc4ccccc34)C1=C[C@H](C1CCCC1)O[C@@H]2C | x | x | x | x | 12 | x
